Data: the supplement of paper PMC6555819

Legend:
Experiment in all cases: PBM binding z-score (relative to random genomic background probes); higher = stronger binding; sequences stand for … in GC…GCGATTGACAGCGTAGAATGAAGG
[1] = system: FXR:RXRa (NR concentration 270 nM, RXRa partner concentration 90 nM)
Outline: (§1)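 Binding buffer was PBS pH 7.4 with 2% milk, 0.02% Triton X-100, 1 mM DTT, 0.2 mg/mL BSA and 0.4 mg/ml salmon testes DNA. In it, ligand-free nuclear receptor dimers were incubated 1 h on custom Agilent 4×180K protein-binding microarrays carrying double-stranded probes. Antibodies against each partner (one per run) detected binding, and z-scores were calculated against random background probes after regression normalization of scanned fluorescence.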

[2] = system: LXRa:RXRa (NR concentration 270 nM, RXRa partner concentration 90 nM)
Outline: as §1

[3] = system: LXRa homodimer (NR concentration 270 nM)
Outline: as §1

[4] = system: LXRb:RXRa (NR concentration 270 nM, RXRa partner concentration 90 nM)
Outline: as §1

[5] = system: LXRb homodimer (NR concentration 270 nM)
Outline: as §1

[6] = system: PPARa:RXRa (NR concentration 270 nM, RXRa partner concentration 90 nM)
Outline: as §1

[7] = system: PPARg:RXRa (NR concentration 180 nM, RXRa partner concentration 90 nM)
Outline: as §1

[8] = system: PPARg:RXRa 270nM:90nM, anti-RXR (NR concentration 270 nM, RXRa partner concentration 90 nM)
Outline: as §1

[9] = system: PPARg:RXRa 30nM:10nM, anti-RXR (NR concentration 30 nM, RXRa partner concentration 10 nM)
Outline: as §1

[10] = system: PPARg:RXRa 90nM:30nM, anti-RXR (NR concentration 90 nM, RXRa partner concentration 30 nM)
Outline: as §1

[11] = system: PPARg:RXRa DBDmut IVT, anti-RXR (DBD mutation: RXRa K156A/R161A, NR concentration 270 nM, RXRa partner concentration 90 nM)
Outline: as §1

[12] = system: PPARg:RXRa IVT, anti-PPARg (NR concentration 270 nM, RXRa partner concentration 90 nM)
Outline: as §1

[13] = system: PPARg DBDmut:RXRa IVT, anti-PPARg (DBD mutation: PPARg1 K132A/R137A, NR concentration 270 nM, RXRa partner concentration 90 nM)
Outline: as §1

[14] = system: PPARg DBDmut IVT, anti-PPARg (DBD mutation: PPARg1 K132A/R137A, NR concentration 270 nM)
Outline: as §1

[15] = system: PPARg homodimer (NR concentration 180 nM)
Outline: as §1

[16] = system: PXR:RXRa (NR concentration 270 nM, RXRa partner concentration 90 nM)
Outline: as §1

[17] = system: PXR homodimer (NR concentration 270 nM)
Outline: as §1

[18] = system: RARa:RXR (NR concentration 270 nM, RXRa partner concentration 90 nM)
Outline: as §1

[19] = system: RARa homodimer (NR concentration 270 nM)
Outline: as §1

[20] = system: RARb:RXRa (NR concentration 270 nM, RXRa partner concentration 90 nM)
Outline: as §1

Sequence | PBM binding z-score [1] | PBM binding z-score [2] | PBM binding z-score [3] | PBM binding z-score [4] | PBM binding z-score [5] | PBM binding z-score [6] | PBM binding z-score [7] | PBM binding z-score [8] | PBM binding z-score [9] | PBM binding z-score [10] | PBM binding z-score [11] | PBM binding z-score [12] | PBM binding z-score [13] | PBM binding z-score [14] | PBM binding z-score [15] | PBM binding z-score [16] | PBM binding z-score [17] | PBM binding z-score [18] | PBM binding z-score [19] | PBM binding z-score [20]
CCTTACGGGTCACGAGGTTATAGCGCGACGAGCG | 7 | 4.91 | 0.435 | 3.79 | -0.01 | 6.01 | 7.42 | 6.71 | 3.03 | 5.28 | 3.89 | 5.36 | 1.53 | 2.01 | 3.21 | 4.57 | 0.486 | 6.3 | 1.06 | 4.56
GCGACTGGGGCATCAGCAGGTTACAATAACTTAA | -0.294 | -0.143 | -0.328 | 0.834 | -0.691 | 1.24 | 1.02 | 0.768 | -0.192 | 0.171 | 3.24 | 3.27 | -0.414 | -0.53 | 0.365 | 0.0826 | -0.126 | 0.651 | -0.54 | 0.753
CCGAGTAGGTTATGGGGCATTCACGCAACGGTGA | 0.165 | 0.583 | -0.0835 | 0.908 | 0.284 | 2.27 | 3.48 | 4.67 | 2.32 | 4.69 | 3.46 | 3.48 | 0.0074 | -0.799 | 1.81 | -0.0726 | -0.244 | 0.125 | 0.665 | 1.06
CGTCCAAGGTCAAAGGTCTGTGAAGAGATGACGG | 7.64 | 5.46 | 1.27 | 4.26 | 0.554 | 5.87 | 7.08 | 6.81 | 4.47 | 6.48 | 3.5 | 4.39 | 1 | 0.0198 | 3.15 | 4.82 | 1.13 | 6.06 | 0.626 | 5.4
ATCTCCAGGTAAGACTCAGTTCAGTGAAGAACGC | 0.579 | 0.595 | 0.65 | 0.641 | 0.696 | 0.265 | 0.0991 | 0.41 | 0.426 | 0.596 | 0.285 | 0.513 | 0.311 | 1.43 | 1.51 | 1.38 | 1.36 | 0.454 | 0.892 | 0.446
AGTCAAAGTTCAGGACAAGGTAACGTAAAGCACG | 4.6 | 3.97 | 1.69 | 2.19 | 0.548 | 3.47 | 4.97 | 4.95 | 2.16 | 4.11 | -0.163 | 2.21 | 1.02 | 0.792 | 2.91 | 3.12 | 1.58 | 3.09 | 1.2 | 4.38
CCTAGCAGGCCAATCTGGGCCACTCAAGGCTTGA | -0.284 | -0.644 | -0.799 | -1.18 | -1.02 | 0.492 | -0.0153 | -0.364 | -1.32 | -1.08 | 2.99 | 2.85 | -0.703 | -1.73 | -0.99 | -1.04 | -1.05 | -1.11 | -0.723 | 0.0812
GTACCAAGGTGAATAGCTCGTTGATGAGTAGGCG | -0.0145 | 0.0679 | -0.285 | -0.246 | -0.451 | 0.416 | 0.554 | 0.238 | -0.33 | -0.123 | 1.55 | 1.7 | -0.0388 | -0.301 | -0.135 | -0.403 | -0.283 | -0.0864 | -0.272 | 0.887
TCTTGTAGATCAAAGGTTAAGCAAGCCGAAGCCT | 1.32 | 2.21 | 0.224 | 2.12 | -0.28 | 5.08 | 8.51 | 8.42 | 9.42 | 9.87 | 2.3 | 4.26 | 1.03 | 0.316 | 0.998 | 2.14 | -0.0892 | 3.34 | -0.483 | 2.11
TCTCGGAGAACACGAAGGTCAGAGCTTTCCAGAG | -0.456 | 0.775 | -0.321 | 0.915 | -0.994 | 1.59 | 0.33 | 1.41 | 2.09 | 1.74 | 1.08 | 0.106 | -2.09 | -1.27 | 0.419 | 1.29 | -0.535 | 1.67 | -0.665 | 2.49
GCTATTAGTTGAAAGGGCGACCGAATGATTCTCG | -0.184 | 0.0609 | -0.118 | 0.0118 | -0.239 | 0.973 | 1.72 | 3.27 | 1.2 | 3.05 | 0.652 | -0.0504 | -0.223 | -0.65 | 0.251 | -0.1 | -0.523 | 0.097 | -0.0879 | 0.699
TTACCAAGGTGAAAGCTCGTTGATGCACGCCTTG | 0.225 | -0.099 | -0.701 | -0.367 | -1.12 | 1.29 | 0.87 | 1.43 | 0.448 | 0.792 | 1.69 | 2.4 | 0.152 | -0.364 | -0.529 | -0.393 | -1 | 0.109 | -0.866 | 1.3
CCTAGTTGGTCAAGGTTACACACGCTATAGGTAC | 1.22 | 1.09 | 0.67 | 1.4 | 0.618 | 1.79 | 1.82 | 2.2 | 0.763 | 1.81 | 1.65 | 2.24 | 1.11 | 1.66 | 2.04 | 1.19 | 1.09 | 1.6 | 1.63 | 1.99
TCATATAGGAAAAGGTGAAAGTCGAACGATATGA | 1.2 | 1.15 | -0.161 | 1.4 | -0.24 | 2.46 | 1.45 | 3.09 | 4.54 | 4.05 | 1.88 | 1.52 | 1.28 | 0.696 | 0.985 | 0.902 | -0.139 | 1.54 | 0.581 | 1.93
